We go through 9 compounds from PubChem BioAssay (NCI).

Compounds without any hit were thinned out: in the full panel of roughly 83,000, 20% have a hit.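 Testing used 96-well plates and a 48-hour single-concentration exposure. Example: -40 means 40% of the starting cells died.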 Unmarked numbers belong to inactive results. The source made the active and inactive calls. How the source made its calls: active means growth percent below 10; inactive means the rest.

Among the test systems are SR leukemia; RPMI-8226 leukemia; OVCAR-8 ovarian; OVCAR-5 ovarian; OVCAR-4 ovarian; SK-OV-3 ovarian; IGROV1 ovarian; OVCAR-3 ovarian; HS 578T breast; NCI/ADR-RES ovarian; T-47D breast; BT-549 breast; MDA-MB-435 melanoma; SW-620 colon; MCF7 breast; HCT-116 colon; HCC-2998 colon; KM12 colon.
Common to all, as to test: NCI-60 one-dose screen, 48 h (100 = growth as untreated, 0 = no growth, -100 = all killed)
Common to all, as to details: 10 µM

With `COc1ccc(OC)c([N+](=O)[O-])c1C=O`, the growth in the assay with SR leukemia is 37.2%; in the assay with RPMI-8226 leukemia, 75.1%; in the assay on OVCAR-8 ovarian, 97.8%; in the assay with OVCAR-5 ovarian, 107%; with OVCAR-4 ovarian, 105%; in the assay with SK-OV-3 ovarian, 101%. Also, the growth is 101% in the assay with IGROV1 ovarian; 101% in the assay on OVCAR-3 ovarian; 89.6% with HS 578T breast; 113% with NCI/ADR-RES ovarian; 56.5% in the assay with T-47D breast; 117% in the assay on BT-549 breast. Further, the growth in the assay with MDA-MB-435 melanoma was 101%; in the assay with SW-620 colon, 65.1%; with MCF7 breast it was 38.2%; with HCT-116 colon it was 50.7%; with HCC-2998 colon, 110%; in the assay on KM12 colon, 95.8%.

Turning to `O=c1ccc2nc(-c3ccccc3)nn(-c3ccccc3)c-2c1`, the growth with SR leukemia is -20.2% (active); in the assay on RPMI-8226 leukemia, -8.63% (active); in the assay with OVCAR-8 ovarian, -2.36% (active); in the assay with OVCAR-5 ovarian it was 102%; in the assay with OVCAR-4 ovarian, -40.7% (active); with SK-OV-3 ovarian it was 59.1%. Further, the growth is 2.66% (active) in the assay on IGROV1 ovarian; -98.1% (active) in the assay with OVCAR-3 ovarian; 75.9% in the assay on HS 578T breast; 96.2% in the assay on NCI/ADR-RES ovarian; -36.5% (active) in the assay with T-47D breast; 90.2% in the assay on BT-549 breast. For the same compound, the growth in the assay with MDA-MB-435 melanoma was 24.7%; in the assay with SW-620 colon, -80.5% (active); with MCF7 breast, -66.7% (active); in the assay on HCT-116 colon, -90.7% (active); in the assay with HCC-2998 colon it was 100%; with KM12 colon it was 63.1%.

With `C=CCn1c(C)nc2cc(Nc3nc(Nc4ccc5nc(C)n(CC=C)c5c4)c4ccccc4n3)ccc21`, the growth with SR leukemia is -44.2% (active); with RPMI-8226 leukemia, -24% (active); in the assay with OVCAR-8 ovarian, -40.9% (active); with OVCAR-5 ovarian, -92.5% (active); in the assay on OVCAR-4 ovarian it was -100% (active); in the assay on SK-OV-3 ovarian it was -95.7% (active). Besides, the growth in the assay on IGROV1 ovarian is -93.8% (active); in the assay with OVCAR-3 ovarian, -99.8% (active); with HS 578T breast, -48.1% (active); with NCI/ADR-RES ovarian it was -23.7% (active); with T-47D breast, -60.3% (active); in the assay on BT-549 breast, -84% (active). In addition, the growth with MDA-MB-435 melanoma is -76% (active); in the assay with SW-620 colon, -76.2% (active); with MCF7 breast it was -89.3% (active); in the assay on HCT-116 colon it was -96.5% (active); with HCC-2998 colon it was -96.1% (active); with KM12 colon it was -93.2% (active).

For `COc1ccc2c(c1)/C(=C/c1cc(OC)c(OC)c(OC)c1)C(=O)N2C`, the growth in the assay with SR leukemia is 17%; in the assay with RPMI-8226 leukemia, -25.2% (active); in the assay with OVCAR-8 ovarian it was 28.8%; in the assay with OVCAR-5 ovarian it was 66.4%; in the assay on OVCAR-4 ovarian, 47.3%; in the assay with SK-OV-3 ovarian, 19.3%. In addition, the growth in the assay on IGROV1 ovarian was 0.661% (active); in the assay with OVCAR-3 ovarian, -72% (active); in the assay on HS 578T breast it was -12.4% (active); with NCI/ADR-RES ovarian, 2.46% (active); in the assay on T-47D breast, -11.1% (active); in the assay on BT-549 breast it was 57.1%. Further, the growth with MDA-MB-435 melanoma was -50.3% (active); in the assay on SW-620 colon, 1.64% (active); with MCF7 breast it was 4.54% (active); in the assay with HCT-116 colon it was 19.3%; in the assay with KM12 colon, -20.8% (active).

`O=NN(CCCl)C(=O)NCc1ccc(-c2ccc(CNC(=O)N(CCCl)N=O)cc2)cc1`: the growth in the assay on SR leukemia was -5.09% (active); in the assay on RPMI-8226 leukemia, 93.5%; in the assay with OVCAR-8 ovarian it was 94%; in the assay on OVCAR-5 ovarian it was 115%; in the assay on OVCAR-4 ovarian it was 114%; with SK-OV-3 ovarian, 95.8%. The growth is 66.6% in the assay with IGROV1 ovarian; 115% with OVCAR-3 ovarian; 116% in the assay on HS 578T breast; 100% in the assay with NCI/ADR-RES ovarian; 101% in the assay on T-47D breast; 86.6% in the assay on BT-549 breast. Moreover, the growth in the assay on MDA-MB-435 melanoma was 91.3%; in the assay with SW-620 colon, 89.5%; with HCT-116 colon, 89.2%; in the assay on HCC-2998 colon, 101%; in the assay with KM12 colon, 98.9%.

On to `Cc1ccc(S(=O)(=O)N2CCc3ccccc3CC2)cc1`, for which the growth in the assay on SR leukemia was 84.8%; with RPMI-8226 leukemia, 42.3%; in the assay with OVCAR-8 ovarian it was 79.2%; with OVCAR-5 ovarian, 94.3%; in the assay on OVCAR-4 ovarian, 44.8%; in the assay on SK-OV-3 ovarian, 96.3%. The growth in the assay on IGROV1 ovarian is 104%; in the assay on OVCAR-3 ovarian, 103%; in the assay with HS 578T breast, 109%; in the assay on NCI/ADR-RES ovarian, 69.8%; with T-47D breast it was 63.1%; in the assay with BT-549 breast it was 64.7%. Besides, the growth in the assay on MDA-MB-435 melanoma is 101%; in the assay on SW-620 colon it was 97.6%; in the assay with HCT-116 colon, 68.5%; in the assay with HCC-2998 colon, 91%; in the assay with KM12 colon it was 94.3%.

For the compound `O=[N+]([O-])C1CC2C=CC1C2` (stereo not drawn), the growth is 92.4% in the assay on SR leukemia; 111% with RPMI-8226 leukemia; 102% in the assay with OVCAR-8 ovarian; 104% in the assay on OVCAR-5 ovarian; 99.7% in the assay with OVCAR-4 ovarian; 102% in the assay with SK-OV-3 ovarian. Further, the growth in the assay on IGROV1 ovarian is 103%; in the assay with OVCAR-3 ovarian, 91.6%; in the assay with HS 578T breast it was 97.9%; in the assay with NCI/ADR-RES ovarian, 95.6%; in the assay on T-47D breast it was 93%; in the assay with BT-549 breast it was 97.3%. The growth in the assay with MDA-MB-435 melanoma is 92.7%; in the assay with SW-620 colon, 103%; in the assay with MCF7 breast it was 92.1%; in the assay on HCT-116 colon, 107%; in the assay with HCC-2998 colon it was 102%; with KM12 colon, 104%.

As for `C(=C\c1nc2ccccc2s1)/c1ccc(N2CCOCC2)s1`, the growth is 26.3% in the assay on SR leukemia; 62.9% with RPMI-8226 leukemia; 97.6% with OVCAR-8 ovarian; 112% in the assay on OVCAR-5 ovarian; 72.9% with OVCAR-4 ovarian; 98.7% in the assay on SK-OV-3 ovarian. The growth in the assay on IGROV1 ovarian was 100%; in the assay with OVCAR-3 ovarian it was 85.8%; in the assay with HS 578T breast, 112%; in the assay with NCI/ADR-RES ovarian it was 69.9%; in the assay on T-47D breast it was 1.72% (active); in the assay with BT-549 breast it was 89.5%. Also, the growth with MDA-MB-435 melanoma was 64.9%; in the assay on SW-620 colon, 101%; in the assay on MCF7 breast it was 80.2%; with HCT-116 colon it was 55.4%; in the assay on KM12 colon, 48.6%.

As for `CC(C)OP(=O)(O)c1ncc(-c2ccc(C(F)(F)F)cc2)c(NC2CCCCCC2)n1`, the growth is 86.3% in the assay on SR leukemia; 8.81% (active) in the assay on RPMI-8226 leukemia; 52.3% with OVCAR-8 ovarian; 84.6% in the assay on OVCAR-5 ovarian; 52% with OVCAR-4 ovarian; 85.2% in the assay on SK-OV-3 ovarian. Moreover, the growth is 62.4% with IGROV1 ovarian; 12.1% in the assay with OVCAR-3 ovarian; 81.7% with HS 578T breast; 97.5% in the assay on NCI/ADR-RES ovarian; 41.7% with T-47D breast; 86.6% in the assay on BT-549 breast. For the same compound, the growth with MDA-MB-435 melanoma was 62.7%; in the assay with SW-620 colon, 54.7%; in the assay with MCF7 breast it was 51.1%; with HCT-116 colon it was 53.1%; in the assay with HCC-2998 colon it was 89.8%; in the assay on KM12 colon, 48%.
